An excerpt weighted towards active compounds, which were near 7.4% of everything screened.
Luc counter – Counterscreen for Luciferase (Kinase-Glo TM) Inhibition. hit rate 0.28% among 200,000. Kinase-Glo luciferase, ATP luminescence, 8 min. Potency, µM (titrated, usually from 38.3 µM), hits mostly inhibitors. AID 1379, 2008; note: nearly all actives have a fitted effect of over 60% in size
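Substrate mix (final 50 mM imidazole pH 7.2, 50 mM KCl, 7 mM MgCl2, 10 uM ATP, 0.01% Tween 20, 0.05% BSA) plus pin-tool compound, then Kinase-Glo detection mix; 8 min ambient, luminescence read.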
NPC1 prom act – qHTS Assay for NPC1 Promoter Activators; Huh7 NPC1 promoter luciferase reporter, 24 h; Potency, µM (series often up to 9.22 µM), hits mostly activators; hit rate 2.4% among 320,000; AID 485313, 2010; note: nearly all actives have a fitted effect of over 60% in size
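Readout is luciferase luminescence, reflecting NPC1 promoter activation in stably transfected Huh7 cells after 24 h compound exposure at 37 °C in reduced-serum medium with 10% FBS.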
Rab9 prom act – qHTS Assay for Rab9 Promoter Activators; Huh7 Rab9 promoter-luciferase reporter, luminescence, 24 h; Potency, µM (series often up to 9.22 µM), actives largely listed as activators; hit rate 2.8% among 320,000; AID 485297, 2010; note: nearly all actives have a fitted effect of over 60% in size
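Rab9 promoter-driven luciferase in stably transfected Huh7 cells; 1500 cells/well rested 2 h, exposed to compound in DMSO for 24 h at 37 °C, 5% CO2. Luminescence read 10 min after adding luciferase reagent at ambient temperature.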
SMN2 splice up – qHTS Assay for Enhancers of SMN2 Splice Variant Expression; HEK293 SMN2-luciferase splicing reporter, luminescence, 30-36 h; Potency, µM (highest dose often 46.1 µM), hits mostly activators; hit rate 2.8% among 210,000; AID 1458, 2008; note: nearly all actives have a fitted effect of over 55% in size
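HEK293 cells carry an SMN2 […]–luciferase reporter in which exon 7 inclusion puts luciferase in frame. Cells were plated 10-12 h before compound addition, then incubated 30-36 h at 37C. ONE-Glo luminescence was read; sodium butyrate at 4.5 mM final served as control.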
ELG1 genotox – qHTS screen for small molecules that induce genotoxicity in human embryonic kidney (HEK293T) cells expressing luciferase-tagged ELG1; AID 504466, 2011; Potency, µM (highest dose often 46 µM), hits mostly activators; HEK293T ELG1-luciferase reporter, luminescence, 16 h; hit rate 1.3% among 330,000; note: nearly all actives have a fitted effect of over 60% in size
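Cells (2,000/well) expressing the ELG1-luciferase fusion are dosed by pin tool and kept 16 hr at 37 °C, 5% CO2. Signal comes from ONE-Glo luciferase reagent after 30 min at room temperature.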
FLuc counter – qHTS profiling assay for firefly luciferase inhibitor/activator using purifed enzyme and Km concentrations of substrates (counterscreen for miR-21 project); purified FLuc, Km substrates, luminescence inhibition; Potency, µM (top dose mostly 57.5 µM), most hits filed as inhibitors; hit rate 6.9% among 360,000; AID 588342, 2011; note: nearly all actives have a fitted effect of over 55% in size
Target sequence (P08659 whole entry, looked up): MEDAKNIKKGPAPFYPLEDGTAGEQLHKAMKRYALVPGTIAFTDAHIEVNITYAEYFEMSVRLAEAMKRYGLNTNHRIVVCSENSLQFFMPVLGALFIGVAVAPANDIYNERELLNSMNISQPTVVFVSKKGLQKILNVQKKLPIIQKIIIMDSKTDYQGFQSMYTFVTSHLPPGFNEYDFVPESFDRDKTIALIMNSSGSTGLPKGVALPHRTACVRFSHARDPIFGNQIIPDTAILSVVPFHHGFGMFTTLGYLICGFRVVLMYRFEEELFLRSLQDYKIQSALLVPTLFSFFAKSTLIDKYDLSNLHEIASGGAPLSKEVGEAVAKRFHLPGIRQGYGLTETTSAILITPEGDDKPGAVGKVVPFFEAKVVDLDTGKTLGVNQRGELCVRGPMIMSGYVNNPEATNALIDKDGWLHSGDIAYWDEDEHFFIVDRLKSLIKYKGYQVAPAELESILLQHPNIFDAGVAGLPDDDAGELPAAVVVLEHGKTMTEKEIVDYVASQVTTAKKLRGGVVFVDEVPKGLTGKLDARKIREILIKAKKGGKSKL
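Purified P. pyralis luciferase, 10 nM final, with Km-level 10 uM D-luciferin and 10 uM ATP in 50 mM Tris acetate pH 7.5, 10 mM Mg acetate, 0.01% Tween-20, 0.05% BSA; 6-point qHTS titration about 60 µM downward; luminescence read.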
Large screens that a line does not name were inactive. Calls come from the whole dose curve; as a rule, active = well fitted curve in the direction sought with a large enough effect; inconclusive = small, poorly fitted or top-dose-only effect, or another doubt; inactive = no such curve, though single readings can be large; an effect the other way counts as inactive or inconclusive.

CCN(C(=O)COC(=O)c1cccc(-n2cnnn2)c1)C1CCCCC1	none
CCCC(=O)OCc1cnc(C)c2oc(=O)c(C(=O)Nc3cccc(C(F)(F)F)c3)cc12	none (no result: Luc counter, NPC1 prom act, Rab9 prom act, SMN2 splice up, ELG1 genotox)
N#C/C(=C\c1ccc(Cl)cc1)c1nc2ccccc2o1	FLuc counter inconclusive
Cc1ccnc(NC(=S)NC(=O)c2cncc(Br)c2)c1	NPC1 prom act inconclusive, Rab9 prom act inconclusive, ELG1 genotox inconclusive, FLuc counter inconclusive
C[C@H](NC(=O)c1cccc([N+](=O)[O-])c1)C(=O)OCC(=O)c1ccccc1Br	none (no result: Luc counter, NPC1 prom act, Rab9 prom act, SMN2 splice up, FLuc counter)
O=C(OCc1nnc(-c2ccccc2)o1)c1cc([N+](=O)[O-])ccc1Cl	none
CCCCNC(=O)/C(C#N)=C/c1ccc2c(c1)OCCO2	ELG1 genotox inconclusive, FLuc counter 9.53µM
CC(C)NC[C@@H](O)COc1ccc(COCCOC(C)C)cc1	none (no result: NPC1 prom act, Rab9 prom act, ELG1 genotox, FLuc counter)
CC1CCCCC1NC(=O)COc1ncnc2sccc12 (stereo not drawn)	none (no result: Luc counter, SMN2 splice up)
O=C1c2ccccc2NC(c2ccc(F)cc2)N1Cc1ccccc1 (stereo not drawn)	none (no result: Luc counter, SMN2 splice up)
N#C/C(=C\c1c[nH]c2ccccc12)C(=O)c1ccc(O)c(O)c1	none (no result: ELG1 genotox, FLuc counter)
O=C(Nc1ccc2c(c1)nc1n2CCOC1)c1ccco1	NPC1 prom act 1.3µM, Rab9 prom act 4µM, SMN2 splice up inconclusive, ELG1 genotox inconclusive, FLuc counter 13µM
Cc1ccc(CONC(=O)c2cccc(C)c2)cc1	Rab9 prom act inconclusive, FLuc counter inconclusive (no result: Luc counter, SMN2 splice up)
NC(=S)c1ccc[n+]([C@@H]2O[C@@H](COP(=O)([O-])OP(=O)(O)OC[C@H]3O[C@@H](n4cnc5c(N)ncnc54)[C@H](OP(=O)(O)O)[C@H]3O)C(O)C2O)c1 (stereo partly drawn)	SMN2 splice up inconclusive (no result: NPC1 prom act, Rab9 prom act, ELG1 genotox, FLuc counter)
O=C(Cc1cccs1)Nc1nnc(SCC(=O)N2CCCCC2)s1	none
O=C(NC1CCN(C(=O)c2cccs2)CC1)c1ccccc1	none (no result: Luc counter, SMN2 splice up)
N/C(=N\OC(=O)c1cc([N+](=O)[O-])ccc1Cl)c1ccccn1	FLuc counter 24µM (no result: Luc counter, SMN2 splice up)
COc1ccc(S(=O)(=O)Nc2cccc(S(=O)(=O)N3CCCC3)c2)cc1OC	none (no result: Luc counter, SMN2 splice up)
O=C(Nc1cccnc1)c1ccccc1O	FLuc counter 15µM
Cc1cccc(C(=O)NCC(=O)NCC2COc3ccccc3O2)c1 (stereo not drawn)	none (no result: Luc counter, SMN2 splice up)
COC(=O)c1c(NC(=O)/C=C/c2ccc(OC)c(OC)c2)sc2c1CCC2	none (no result: Luc counter, NPC1 prom act, Rab9 prom act, ELG1 genotox)
C=CCOC(=O)C(=O)/C=C/c1ccc2c(c1)Cc1ccccc1-2	FLuc counter 10.7µM (no result: Luc counter, SMN2 splice up)
O[C@H](CNc1ccccn1)c1ccccc1	none (no result: NPC1 prom act, Rab9 prom act, ELG1 genotox, FLuc counter)
Cc1ccc(-n2ncc3c(N4CCN(C)CC4)ncnc32)cc1Cl	FLuc counter 5.4µM (no result: Luc counter, NPC1 prom act, Rab9 prom act, SMN2 splice up, ELG1 genotox)
CN=c1scc(C)n1/N=C/c1ccc2c(c1)OCO2	NPC1 prom act 0.71µM, Rab9 prom act 0.35µM, SMN2 splice up 4.5µM, ELG1 genotox 0.65µM, FLuc counter 1.3µM
COc1ccc(C(=O)COC(=O)c2n[nH]c3ccccc23)c(OC)c1	NPC1 prom act 3.2µM, Rab9 prom act 3.5µM, FLuc counter 6µM (no result: Luc counter, SMN2 splice up)
O=c1c(Cl)c(N/N=C/c2ccc(Cl)cc2)cnn1-c1ccccc1	NPC1 prom act 0.56µM, Rab9 prom act 0.32µM
C/C(=N\Nc1ccc(Cl)c(C(=O)O)c1)c1cccc([N+](=O)[O-])c1	NPC1 prom act inconclusive, Rab9 prom act inconclusive, FLuc counter 19µM (no result: Luc counter, SMN2 splice up)
COc1ccc(OC)c(/C=N/NC(=O)c2[nH]ncc2Br)c1	none (no result: Luc counter, SMN2 splice up)
Cc1ccccc1OCC(=O)N/N=C/c1sc(=O)n(Cc2cccc(C(=O)O)c2)c1Cl	none (no result: Luc counter, SMN2 splice up)
COc1ccc(-c2ccccc2)cc1NCc1ccc(OC)c(OC)c1	none
COc1ccc(-c2cn3cc(C)ccc3n2)cc1F	NPC1 prom act 0.355µM, Rab9 prom act 0.355µM, SMN2 splice up 0.562µM, ELG1 genotox inconclusive, FLuc counter 0.239µM
Cc1cc(=O)oc(C)c1C(=O)OCC(=O)c1ccc(Br)cc1	FLuc counter 9.5µM
CCCOc1ccc(C(=O)Nc2ccc(C)cc2[N+](=O)[O-])cc1	NPC1 prom act inconclusive, Rab9 prom act inconclusive
COc1ccc(NC(=O)Nc2ccc(OCC(=O)N3CCOCC3)cc2)cc1OC	FLuc counter 13µM (no result: Luc counter, SMN2 splice up)
O=C(OCC(=O)c1cccs1)c1cccc(C(=O)OCC(=O)c2cccs2)n1	FLuc counter 12µM
Cc1ccc(OCC(=O)Nc2ccc(N3CCCC3)cc2)cc1C	none
CC(C)OC(=O)c1sc2nc(-c3ccccc3)ccc2c1N	NPC1 prom act 0.32µM, Rab9 prom act 0.45µM, ELG1 genotox inconclusive, FLuc counter 0.3µM
O=C(Nc1ccc2[nH]ncc2c1)c1ccccc1Cl	NPC1 prom act 4µM, Rab9 prom act 3.5µM, ELG1 genotox inconclusive, FLuc counter 9.5µM (no result: Luc counter, SMN2 splice up)
COc1ccc(NC(=O)N2CCCC2C(=O)Nc2ccc(C)cc2C)cc1 (stereo not drawn)	none (no result: Luc counter, SMN2 splice up)
c1coc(CSc2ncnc3c2oc2ccccc23)c1	ELG1 genotox inconclusive, FLuc counter 19µM (no result: Luc counter, SMN2 splice up)

Source: PubChem (National Center for Advancing Translational Sciences (NCATS))
